LDHA block = inhibitors of human lactate dehydrogenase A. P00338. purified LDHA, NADH/diaphorase-resazurin fluorescence; active compounds read low. activity change, % (values are at about 110 or 230 µM). actives 0.15% (n = 480,000); in the data active means activity change below about -30%; inconclusive means mostly about -25% to -30%
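Human LDH5 (2 nM) was incubated with 0.06 mM NADH and 0.2 mM pyruvate for 5 min at room temperature in Tris pH 7.4. Remaining NADH was coupled through diaphorase/resazurin, and resorufin fluorescence was read at 0 and 20 min.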
D1 antagonist = human D1 dopamine receptor antagonism; actives 3.2% (n = 360,000); HEK293 TREx D1 cells, calcium flux, dopamine EC80; active compounds read low; P21728; AID 504652; activity change, negative = inhibition, % at 10 µM; in the data active means activity change below about -30%
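Inducible Hek293 Trex D1 cells (tetracycline, overnight, 30 C). Calcium dye 30–90 min RT. Antagonist mode: EC80 dopamine added after 180 s compound read.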
D1 agonist = activates the human D1 dopamine receptor; activation, % at 2 µM; actives 1% (n = 360,000); P21728; HEK293 T-REx D1 cells, calcium flux, agonist mode
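Agonism was scored from calcium flux recorded over 180 s (1 read/s) after pintool compound addition, following a 10-cycle baseline. Cells were inducible force-coupled HEK293 TREx D1, plated overnight at 30 C and loaded with no-wash calcium dye.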
TRHR enhancer-1 = TRH receptor (human) allosteric enhancement; P34981; enhancement, % at 2 µM; TRHR cells, fluo-8 calcium fluorescence, EC20 TRH enhancement; actives 0.66% (n = 360,000); in the data active means enhancement above about 30%
Target sequence (P34981 whole entry, looked up): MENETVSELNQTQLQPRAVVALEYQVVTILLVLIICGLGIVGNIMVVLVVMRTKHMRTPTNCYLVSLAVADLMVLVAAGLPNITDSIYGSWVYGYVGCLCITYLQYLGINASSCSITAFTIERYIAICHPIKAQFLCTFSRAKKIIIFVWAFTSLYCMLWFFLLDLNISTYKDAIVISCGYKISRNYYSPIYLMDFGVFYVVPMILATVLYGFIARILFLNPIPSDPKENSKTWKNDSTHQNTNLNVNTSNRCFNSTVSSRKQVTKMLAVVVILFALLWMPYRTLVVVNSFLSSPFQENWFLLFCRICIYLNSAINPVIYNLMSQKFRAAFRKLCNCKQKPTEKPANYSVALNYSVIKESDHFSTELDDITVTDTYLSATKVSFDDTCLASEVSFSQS
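TRHR-expressing cells loaded with fluo-8 calcium dye were read kinetically (ex 480/em 530) during compound addition, then stimulated with an EC20 of TRH (10 nM final). Enhancement of the Gq-mediated intracellular calcium response was scored.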
TRHR agonist-1 = TRH receptor (human) agonism; P34981; actives 0.18% (n = 360,000); activation, % at 2 µM; AID 493084; TRHR cells, calcium flux fluo-8, FDSS agonist mode
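TRHR-expressing cells loaded with fluo-8 calcium dye; 23 nL library compound pin-transferred, kinetic FDSS fluorescence (Ex 480/Em 530) recorded about 180 s for agonist-induced calcium release, before a 10 nM TRH EC20 addition for potentiator mode.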
D1 PAM = human D1 dopamine receptor positive modulation. P21728. HEK293 TREx D1 cells, calcium flux, dopamine EC20 potentiation. potentiation, % at 10 µM. actives 0.036% (n = 360,000). AID 504651; in the data active means potentiation above about 30%
TRHR enhancer-2 = human TRH receptor allosteric enhancement confirmation; shares compounds with TRHR enhancer-1; TRH receptor cell assay, enhancer confirmation qHTS; activity change, negative = inhibition, % at 46.1 µM; 970 tested, under 10 active; AID 493076; active means well fitted curve in the direction sought with a large enough effect; inconclusive means small, poorly fitted or top-dose-only effect, or another doubt; inactive means no such curve, though single readings can be large; an effect the other way counts as inactive or inconclusive;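 further: compound effect scored on response to added TRH at EC20 of 10 nM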
TRHR agonist-2 = human TRH receptor agonism confirmation; shares compounds with TRHR enhancer-1; actives 8% (n = 970); Potency, µM (top dose mostly 46.1 µM), usual class: activators; TRHR-expressing cells, agonist activation read-out; active means well fitted curve in the direction sought with a large enough effect; inconclusive means small, poorly fitted or top-dose-only effect, or another doubt; inactive means no such curve, though single readings can be large; an effect the other way counts as inactive or inconclusive; further: nearly all actives have a fitted effect of over 75% in size
Numbers stand for hits; - = inactive; ? = inconclusive; . = not tested or not shown. Sampled rows, rich in hits. Any-hit rate of the full collection: about 3.6%. Unless noted, no stated cut-off is given here; in the data, active means activation above about 30%; inactive means the rest.

SMILES	LDHA block	D1 antagonist	D1 agonist	TRHR enhancer-1	TRHR agonist-1	D1 PAM	TRHR enhancer-2	TRHR agonist-2
O=Cc1cccn1-c1ccc(Cl)cc1Cl	-	.	.	.	.	.	.	.
O=C1c2[nH]nc(-c3ccccc3O)c2C(c2ccccc2F)N1CCCO (stereo not drawn)	-	.	.	.	.	.	.	.
NC(=O)CSc1nnc(-c2ccc(S(=O)(=O)N3CCCCC3)cc2)n1-c1ccccc1	-	-	-	50	-	-	?	-
O=c1[nH]c(=O)n(Cc2ccccc2)c2nc(-c3cccc(F)c3)n(CC3CCCO3)c12 (stereo not drawn)	-	.	.	.	.	.	.	.
CCCNC(=O)c1nc(C)n(-c2cc(Cl)ccc2Cl)n1	-	-	-	64	-	-	-	-
COC(=O)c1ccc(/C=C/C(=O)c2cccc(N3CCOCC3)c2)cc1	-	.	.	.	.	.	.	.
O=C(/C=C/c1cccc(Br)c1)c1ccc[nH]1	-	.	.	.	.	.	.	.
Cn1nc(C(=O)NCc2ccc(F)cc2)cc1C(=O)NCc1ccc(F)cc1	-	-	-	46	-	-	-	-
CCOC(=O)Cc1nnc(NC(=O)COc2ccc(C)cc2)s1	-	-	-	41	-	-	?	-
COc1ccc(C2=NS(=O)(=O)N(C)C(C(=O)Nc3cc(C)ccc3O)=C2)cc1OC	-	-	-	-	-	-	.	.
Cc1cc(Cl)c(S(=O)(=O)Nc2ccc3c(c2)OCO3)cc1OCC(N)=O	-	-34	-	-	-	-	.	.
COC(=O)c1ccc(OCC(O)CNC2CCCC2)cc1 (stereo not drawn)	-	-	-	-	-	-	.	.
CCOC(=O)c1c(NC(=O)CSc2nnc(-c3ccccc3)o2)sc(C(C)=O)c1C	-	-	-	-	-	-	.	.
CCN1/C(=C/C=C/c2sc3ccccc3[n+]2CC)Sc2ccccc21	-	-	-	-	-	-	.	.
O=C(COc1ccc2ccccc2c1)NCc1ccccc1CN1CCCC1	-	.	.	.	.	.	.	.
O=C(NC1CCCCC1)C(c1ccc2ncccc2c1)N(Cc1ccccc1)C(=O)c1cccs1 (stereo not drawn)	-	-	-	59	-	-	-	-
CCc1ccc(CN(C)Cc2nc(-c3cccc(Cl)c3)no2)nc1	-	-	-	48	-	-	-	-
CC(=O)Nc1ccc(S(=O)(=O)N(C)C2CCN(C)CC2)cc1	-	-	-	-	-	-	.	.
N#Cc1cn(C2CC2)c(=O)n(Cc2coc(-c3ccccc3)n2)c1=O	-	.	.	.	.	.	.	.
Cc1cc(C)c(S(=O)(=O)N2CCN(C(C(=O)NC3CC3)c3ccccc3)CC2)c(C)c1 (stereo not drawn)	-	.	.	.	.	.	.	.
O=C(CNC(=O)c1ccc(F)cc1)c1ccc(Cl)cc1	-	-33	-	43	-	-	-	-
O=C(Nc1nc(-c2ccc(Br)s2)cs1)C1CCN(C(=O)C2CC2)CC1	-	.	.	.	.	.	.	.
CSCCC(NC(=O)c1ccc(Cl)c([N+](=O)[O-])c1)C(=O)N1CCN(C/C=C/c2ccccc2)CC1 (stereo not drawn)	-	-	-	66.3	-	-	-	-
COc1ccccc1C(=O)NNC(=O)c1ccc(NS(=O)(=O)c2cccs2)cc1	-	-	-	-	-	-	.	.
CC(NS(C)(=O)=O)C(c1cccs1)N1CCN(c2ccccc2)CC1 (stereo not drawn)	-	-	-	59	-	-	-	-
SMILES	LDHA block	D1 antagonist	D1 agonist	TRHR enhancer-1	TRHR agonist-1	D1 PAM	TRHR enhancer-2	TRHR agonist-2
O=C(CN1CCN(c2ccccc2F)CC1)c1ccc(O)cc1O	-	-	-	94	-	-	-	-
CC(OC(=O)CN1C(=O)C2CC=CCC2C1=O)C(=O)Nc1ccc(F)cc1Cl (stereo not drawn)	-	-	-	43.2	-	-	-	-
O=C(NCCc1ccc(Cl)cc1)c1cc(-c2ccccn2)nc2ccccc12	-	-	-	49.1	-	-	-	-
CC(C)C(NC(=O)c1ccccc1Br)c1ccccc1 (stereo not drawn)	-	-	-	-	-	-	.	.
Fc1ccc(-n2c(-c3ccc4ccccc4n3)n[nH]c2=S)cc1	-	-	-	-	-	-	.	.
CCCCOc1ccc(OCCSc2nc3ccccc3n2CC(=O)O)cc1	-	-	-	56	-	-	-	-
O=C(CC1SC(=Nc2ccc(O)cc2)NC1=O)Nc1ccccc1 (stereo not drawn)	-	-	-	53	-	-	-	-
CCCCCCc1cc2cc(C(=O)Nc3ccccc3)c(=O)oc2cc1O	-	-	-	-	30	-	-	-
COc1ccc(F)c(CN2CCC(CO)(Cc3cccc(C(F)(F)F)c3)CC2)c1	-	-	-	-	-	-	.	.
N#Cc1ccc(-c2cccnc2)nc1SCC(=O)c1ccccc1	-	-	108	-	38	-	-	-
c1cc(CNCCCN2CCCCC2)cs1	-	.	.	.	.	.	.	.
Cc1ccc2[nH]c(=O)c3cc(C(=O)NCCc4ccc(Cl)cc4)sc3c2c1	-	-	-	57.2	-	-	-	-
CC(C)=CC(=O)Nc1ccc(CC(=O)N2CCOCC2)cc1	-	.	.	.	.	.	.	.
CCOC(=O)c1c(NC(=O)COC)sc(C(C)=O)c1C	-	-	-	-	33	-	-	-
C#CCN(C)CC/C=C1\c2ccccc2CSc2ccccc21	-	-	-	-	74	-	-	-
CCc1ccc(NCc2cc3cc4c(cc3n(CC(=O)Nc3ccc(F)cc3)c2=O)OCCO4)cc1	-	-	-	-	-	-	.	.
COc1ccc2nc(N=Nc3ccc(N(C)C)cc3)sc2c1	-	-	-	86	-	-	-	-
COc1cc(C(=O)/C=C/c2ccc(Cl)cc2Cl)ccc1OCC(=O)O	-	.	.	.	.	.	.	.
O=C1NC(Cc2c[nH]c3ccccc23)C(=O)N1Cc1cccc2ccccc12 (stereo not drawn)	-	-	-	56	-	-	-	-
O=C(NCCc1ccc(Cl)cc1)c1cc(=O)[nH]c2ccccc12	-	-	-	42.9	-	-	?	-
COc1ccc(CNc2nc(-c3ccccc3)nn2C(=O)c2ccc([N+](=O)[O-])cc2)cc1	-	-	-	-	-	-	.	.
CC1(C)CC(=O)C(C(C2=C(O)CC(C)(C)CC2=O)c2cc(Cl)c(O)c(Cl)c2)C(=O)C1 (stereo not drawn)	-	.	.	.	.	.	.	.
O=C(NC(=S)Nc1ccccc1Br)c1ccc2c(c1)OCO2	-	-	-	-	-	-	.	.

Source: PubChem (National Center for Advancing Translational Sciences (NCATS))
